In PubChem BioAssay (NCI):
This is part of a sample that, as a whole, favours compounds with a hit. Of some 79,000 tested, about 15% had one in any assay. Active and inactive are the calls of the source. Rule as the data show it: active = growth inhibition above about 70%; inactive = the rest.

Experiment: NCI Yeast Anticancer Drug Screen. Data for the rad50 strain (AID 155);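 also: 0% = growth of vehicle-only cultures of the same strain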
Settings: S. cerevisiae rad50 strain growth inhibition; at 50.0 µM; hits give high values
Description: Growth inhibition of yeast strains with defined genetic alterations is measured as a screen for potential anti-cancer activity. Selected strains with alterations in DNA damage repair or cell cycle control were exposed to compounds and growth inhibition was measured relative to vehicle treated controls. The strain used in this assay is rad50

Compound | growth inhibition
CSC(=N\N=C(/C)c1ccc(Br)cc1)/N=C/N(C)C | 46.2% (inactive)
CC(=O)Oc1cc(C)ccc1C | -2.7% (inactive)
CNC(=O)c1n[nH]c(=S)[nH]c1=O | -7.4% (inactive)
CC(=O)Nc1ccc(S(=O)(=O)O)c(C(F)(F)F)c1 | 17.1% (inactive)
C=CCS(=O)CC(NC(=O)c1ccccc1)C(=O)O (stereo not given) | -32% (inactive)
CC(C(=O)O)C(C)(O)C(C)(C)C (stereo not given) | -3.9% (inactive)
O=Cc1ccc(/C=C/C(=O)O)cc1 | -1.55% (inactive)
CC(C)CNC(=O)/C=C/c1ccc2c(c1)OCO2 | 13.5% (inactive)
COC(=O)C(CCc1ccc([N+](=O)[O-])cc1)(CCc1ccc([N+](=O)[O-])cc1)C(=O)OC | 19.2% (inactive)
CCC(Oc1ccc(OC)c2c1C(=O)CCC2)C(=O)O (stereo not given) | 5.95% (inactive)
CCC[C@@H]1C[C@@H](OC(=S)SC)C[C@H]2CCC(=O)N12 | -3.1% (inactive)
COc1ccc(OC)c(NC(=O)C(=O)C(C(=O)c2ccccc2F)C2OC(=O)c3ccccc32)c1 (stereo not given) | -15.6% (inactive)
N#C/C(=C(/N)N1CCOCC1)N1CCOCC1 | -18.4% (inactive)
CC1=Nn2c(nnc2-c2ccc(Cl)cc2)NC(C)(C)C1 | 25.2% (inactive)
CC1C(O)CCC2C1(C)CCC1C2(C)CCC2(C)C3CC(C)(C)CCC3(C)CCC12C (stereo not given) | -4.9% (inactive)
Cc1ccc(NC(=O)C2C(=O)N(c3ccc(C)cc3)C(=O)/C2=N\NC(N)=S)cc1 (stereo not given) | -29.7% (inactive)
CCNCC(OC)C(COC)OC(=O)c1ccc([N+](=O)[O-])cc1 (stereo not given) | 15.1% (inactive)
Oc1ccccc1C=Nc1ccccc1N=Cc1ccccc1O.[Zn] | 6.45% (inactive)
COc1ccc(C2=CSC3=NC(C)(C)CC(C)=NN23)cc1 | -16.8% (inactive)
Cc1ccc(S(=O)(=O)NC2C(=O)c3ccccc3C(=O)C2n2ccnc2)cc1 (stereo not given) | 4.85% (inactive)

Compound | growth inhibition
C[C@@]1(CO)O[C@H]1CCC#C[Si](C)(C)C | -20.9% (inactive)
ClC(=Nc1ccccc1)c1cc(N2CCOCC2)ccn1 | 24.1% (inactive)
CCOC(=O)CSc1nc(-c2ccc(Cl)cc2)c(C#N)c(=O)[nH]1 | 5.9% (inactive)
CN(C)c1ccc2c(N(C)C)cc(N(C)C)[n+](C)c2c1 | 7.8% (inactive)
O=C(/C=C\c1ccccc1)OCc1ccccc1CN1CCCCC1 | 15.7% (inactive)
O=C1C(=O)c2ccccc2C(O)=C1Br | 27.9% (inactive)
CN(C)C(=S)SCC(=O)c1ccccc1 | -23.1% (inactive)
c1ccc2c(c1)ccc1c3ccccc3ccc21 | 14.5% (inactive)
CC(=O)OCCOC1c2ccccc2-c2ccccc21 | 7.1% (inactive)
Cc1ncc(CO)c(/C=N/NC(N)=S)c1O | 3.3% (inactive)
O=C(C[N+]12CN3CN(CN(C3)C1)C2)c1cccc2ccccc12 | 11.2% (inactive)
Cc1cc(=O)n2c3c(cccc13)CCC2 | 26.3% (inactive)
O=S(=O)(Nc1ccccc1Cl)c1ccc(F)cc1 | -5.85% (inactive)
Cc1ccc(C)c(NC(=S)Nc2ccccc2)c1 | 0.8% (inactive)
O=C(CNC(=O)C(CCC(=O)OCc1ccccc1)NC(=O)OCc1ccccc1)NCC(=O)Oc1ccc([N+](=O)[O-])cc1 (stereo not given) | 25.1% (inactive)
O=C(CC(=O)n1nc(-c2ccccc2)c(N=Nc2ccc(Cl)cc2)c1-c1ccccc1)Nc1ccc(Cl)cc1 | -6.75% (inactive)
O=C(Nc1ccccc1-c1n[nH]c(=S)[nH]c1=O)C(F)(F)F | -2.45% (inactive)
CC(=O)Nc1ccc(S(=O)(=O)N/N=C/C(=O)O)cc1 | -15.6% (inactive)
CC(=O)/C=C\C(=O)NNS(=O)(=O)c1ccc(C)cc1 | 20.6% (inactive)
CCc1ccc(OC(C)=O)cc1 | 12.5% (inactive)
